Laboratory results as given in the antibiotic and cytotoxicity screens of Wong et al. (2023).
Screen size: about 39,000 compounds; about 3,300 (8.5%) were called active. Shown is part of a subset that was picked to be rich in actives.

Tested on: HepG2
Assay: cytotoxicity call (relative viability < 0.9)
Settings: 10 µM

Structure (SMILES) | cytotoxicity call
COc1ccc(S(=O)(=O)N(C)C[C@H]2Oc3c(NC(=O)c4cnccn4)cccc3C(=O)N([C@H](C)CO)C[C@H]2C)cc1 | inactive
C[C@H]1CN([C@@H](C)CO)C(=O)c2cccc(NC(=O)Nc3ccc(C(F)(F)F)cc3)c2O[C@@H]1CN(C)Cc1ccc(Cl)c(Cl)c1 | active
Cc1noc(C)c1NC(=O)N(C)C[C@@H]1Oc2c(NC(=O)Nc3cccc4ccccc34)cccc2C(=O)N([C@H](C)CO)C[C@@H]1C | inactive
O=C(C[C@@H]1CC[C@H]2[C@@H](COC[C@@H](O)CN2Cc2cc(F)ccc2F)O1)N[C@@H]1CCN(Cc2ccccc2)C1 | inactive
COc1ccccc1S(=O)(=O)N[C@H]1C=C[C@H](CC(=O)N2CCOCC2)O[C@@H]1CO | inactive
C[C@H]1CN([C@@H](C)CO)C(=O)Cc2cc(NC(=O)Nc3cccc4ccccc34)ccc2O[C@H]1CN(C)Cc1ccc(C(=O)O)cc1 | inactive
C[C@@H]1CN([C@@H](C)CO)C(=O)c2cc(NC(=O)Nc3ccccc3)ccc2O[C@@H](C)CCCCO[C@H]1CN(C)CC1CCCCC1 | inactive
CCOC(=O)C(=O)c1csc(NC=O)n1 | inactive
C[C@H](CO)N1C[C@H](C)[C@@H](CN(C)C(=O)Nc2cccc(Cl)c2Cl)OCc2ccccc2-c2c(n(C)c3ccccc23)C1=O | active
C#CC[C@H](c1nc2cc(Cl)ccc2c(=O)n1Nc1ccccc1)N(CCCN)C(=O)c1cccc(Cl)c1F | active
C[C@@H]1CN([C@H](C)CO)C(=O)c2cc(NS(=O)(=O)c3ccc(Cl)cc3)ccc2O[C@@H](C)CCCCO[C@@H]1CN(C)Cc1ccncc1 | inactive
CC(C)(C)c1cc(C(=O)NN)no1 | inactive
CC[C@@](C)(Nc1n[nH]c(=O)[nH]c1=O)C(=O)O | inactive
CC(C)C#Cc1ccc2c(c1)O[C@@H](CN(C)C(=O)Cc1ccccn1)[C@H](C)CN([C@@H](C)CO)S2(=O)=O | inactive
C[C@@H]1CN([C@H](C)CO)C(=O)Cc2cc(NC(=O)Nc3ccc(F)cc3)ccc2O[C@@H]1CN(C)C(=O)Nc1ccc(C(F)(F)F)cc1 | inactive
Cc1ccc(S(=O)(=O)N2C[C@H](O)COC[C@@H]3O[C@H](CC(=O)NCc4ccc(Cl)c(Cl)c4)CC[C@H]32)cc1 | active
NNC(=O)CN1CCCc2ccccc21 | inactive
C[C@H]1CN([C@@H](C)CO)C(=O)Cc2cc(NC(=O)Nc3cccc(C(F)(F)F)c3)ccc2O[C@H]1CN(C)S(=O)(=O)c1ccc(Oc2ccccc2)cc1 | active
C[C@@H]1CN([C@H](C)CO)C(=O)CCCn2nncc2CO[C@@H]1CN(C)S(=O)(=O)c1cn(C)cn1 | inactive
COc1ccc(S(=O)(=O)N[C@@H]2C=C[C@H](CC(=O)NCCc3ccncc3)O[C@H]2CO)cc1 | inactive
COc1ccc(S(=O)(=O)Nc2ccc3c(c2)C(=O)N([C@@H](C)CO)C[C@H](C)[C@H](CN(C)Cc2ccc4c(c2)OCO4)OCCCC[C@@H](C)O3)cc1 | inactive
C[C@H]1CCCCO[C@@H](CN(C)C(=O)Nc2ccc(F)cc2)[C@@H](C)CN([C@@H](C)CO)C(=O)c2cc(NS(=O)(=O)c3ccccc3)ccc2O1 | inactive
C[C@@H]1CCCCO[C@@H](CN(C)C(=O)Nc2ccc(F)cc2)[C@@H](C)CN([C@@H](C)CO)C(=O)c2cc(NC(=O)Nc3ccccc3)ccc2O1 | inactive

Structure (SMILES) | cytotoxicity call
C[C@H](CO)N1C[C@H](C)[C@H](CN(C)S(=O)(=O)c2ccccc2)OCCCC[C@H](C)Oc2ccc(NC(=O)Nc3cccc4ccccc34)cc2C1=O | inactive
C[C@@H]1CCCCO[C@H](CN(C)S(=O)(=O)c2ccc(Cl)cc2)[C@H](C)CN([C@@H](C)CO)C(=O)c2cc(NC(=O)Nc3ccc(F)cc3)ccc2O1 | inactive
O=C(C[C@H]1CC[C@H]2[C@@H](COC[C@@H](O)CN2S(=O)(=O)c2ccccc2)O1)NCCN1CCCC1 | inactive
Cc1ccc(S[C@]2(C(=O)NCCCN(C)C)CC(=O)N(C3Cc4ccccc4C3)[C@@H]2c2ccc(CO)cc2I)cc1 | inactive
O=C(C=Cc1ccc(O)c(O)c1)OC1CC(O)(C(=O)O)CC(O)C1O (stereo not drawn) | inactive
C[C@H]1CN([C@@H](C)CO)S(=O)(=O)c2ccc(-c3cccc(F)c3)cc2O[C@H]1CN(C)S(C)(=O)=O | inactive
COc1ccc(S(=O)(=O)Nc2ccc3c(c2)C(=O)N([C@H](C)CO)C[C@H](C)[C@H](CN(C)Cc2ccc(Cl)c(Cl)c2)OCCCC[C@@H](C)O3)cc1 | active
C[C@@H]1CN([C@H](C)CO)C(=O)c2ccccc2-c2ccccc2CO[C@H]1CN(C)C(=O)Nc1cccc(Cl)c1Cl | inactive
Cn1c(C(=O)N2CCCO[C@@H](Cn3cccn3)C2)cc(=O)n(C)c1=O | inactive
COc1ccc2c3c(n(c2c1)C)[C@@H](CO)N(C[C@]13CCN(CC1)C(=O)Nc1cccc(c1)F)C(=O)CN1CCOCC1 | inactive
C[C@H](CO)N1C[C@H](C)[C@H](CN(C)S(=O)(=O)c2cccs2)Oc2ccc(NS(=O)(=O)c3ccccc3)cc2CC1=O | inactive
O=C(CCCCCCC(=O)Nc1ccc([C@@H]2O[C@H](CSc3nc(-c4ccccc4)c(-c4ccccc4)o3)C[C@H](c3ccccc3)O2)cc1)NO | inactive
C=CCC[C@@H](Cc1ccc(F)cc1)C(=O)OC[C@H](Cc1c[nH]c2ccccc12)NC(=O)[C@H](CC=C)CC(=O)N(CCO)Cc1ccccc1 | inactive
O=c1[nH]c(=O)c2ccccc2o1 | inactive
CO[C@H]1CN(C)C(=O)c2cc(NC(=O)C3CCOCC3)ccc2OC[C@@H](C)N(Cc2cccnc2)C[C@@H]1C | inactive
C[C@@H]1CCCCO[C@@H](CN(C)S(=O)(=O)c2ccc(Cl)cc2)[C@H](C)CN([C@@H](C)CO)C(=O)c2cc(NS(=O)(=O)c3ccc(Cl)cc3)ccc2O1 | inactive
CC1=NNC(=O)CC1 | inactive
COCC(=O)Nc1ccc2c(c1)C(=O)N(C)[C@@H]1CC[C@@H](CC(=O)N3CCc4ccccc4C3)O[C@@H]1CO2 | inactive
CS(=O)(=O)N1C[C@H](O)COC[C@H]2O[C@@H](CC(=O)NCc3ccccc3)CC[C@@H]21 | inactive
Cc1noc(C)c1S(=O)(=O)Nc1ccc2c(c1)C(=O)N([C@H](C)CO)C[C@@H](C)[C@H](CN(C)S(=O)(=O)c1ccccc1)O2 | inactive
C[C@H]1CN([C@@H](C)CO)C(=O)c2cc(C#CCC3CCCC3)cnc2O[C@@H]1CN(C)C(=O)c1cnccn1 | inactive
C[C@H]1CN([C@@H](C)CO)C(=O)c2cccc(NS(=O)(=O)c3ccc(Cl)cc3)c2O[C@@H]1CN(C)C(=O)Nc1cccc2ccccc12 | inactive
OCCN1CCN(c2ncnc3c2ncn3[C@H]2CN(Cc3ccccc3)C[C@@H](CO)O2)CC1 | inactive

Structure (SMILES) | cytotoxicity call
CC1NC(=O)C2CCCN2C(=O)C(CC(N)=O)NC(=O)C2CSSCC(N)C(=O)NC3CSSCC(NC1=O)C(=O)NC(C(C)O)C(=O)NCC(=O)NC(C(=O)NC(Cc1ccc(O)cc1)C(=O)O)CSSCC(NC(=O)C(Cc1ccc(O)cc1)NC(=O)C(CCC(=O)O)NC3=O)C(=O)N2 (stereo not drawn) | inactive
C[C@@H](O)[C@H](N)C(=O)O | active
O=C1OCCN/C1=C/C(=O)c1ccccc1 | active
C[C@@H]1CCCCO[C@H](CN(C)C(=O)NC2CCCCC2)[C@H](C)CN([C@H](C)CO)C(=O)c2cc(NC(=O)Nc3ccc(F)cc3)ccc2O1 | active
C[C@H](CO)N1C[C@H](C)[C@@H](CN(C)CC2CCCCC2)OCCCC[C@H](C)Oc2ccc(NS(=O)(=O)c3ccc(F)cc3)cc2C1=O | inactive
c1ccc(CN(CC2=NCCN2)c2ccccc2)cc1 | inactive
COc1ccc(S(=O)(=O)N(C)C[C@H]2OCCCC[C@H](C)Oc3ccc(NS(=O)(=O)c4ccc(Cl)cc4)cc3C(=O)N([C@H](C)CO)C[C@@H]2C)cc1 | active
COc1ccc(S(=O)(=O)Nc2cccc3c2O[C@H](CN(C)Cc2ccc(Oc4ccccc4)cc2)[C@H](C)CN([C@@H](C)CO)C3=O)cc1 | active
C[C@@H]1CCCCO[C@@H](CN(C)C(=O)Nc2cccc3ccccc23)[C@H](C)CN([C@H](C)CO)C(=O)c2cc(NC(=O)Cc3ccccc3)ccc2O1 | inactive
CN(C)CCN1CCN(C)C2(CCN(S(=O)(=O)C3CC3)CC2)C1=O | inactive
CS(=O)(=O)N1CC[C@@H]2OCCN(C(=O)c3cccnc3)[C@@H]2C1 | inactive
C[C@@H]1CCCCO[C@@H](CN(C)Cc2ccccc2)[C@@H](C)CN([C@@H](C)CO)C(=O)c2cc(NS(=O)(=O)c3ccccc3)ccc2O1 | active
C[C@H]1CN([C@@H](C)CO)C(=O)c2cccc(NC(=O)Nc3ccc(C(F)(F)F)cc3)c2O[C@@H]1CN(C)C(=O)Nc1ccccc1 | active
C[C@H]1CN([C@@H](C)CO)C(=O)Cc2cc(NS(=O)(=O)c3ccccc3)ccc2O[C@@H]1CN(C)Cc1ccc(Cl)c(Cl)c1 | active
C[C@@H]1CCCCO[C@H](CN(C)CC2CCCCC2)[C@H](C)CN([C@H](C)CO)C(=O)c2cc(NS(=O)(=O)c3ccc(F)cc3)ccc2O1 | inactive
O=C(C[C@@H]1CC[C@@H](NC(=O)CN2CCOCC2)[C@H](CO)O1)NCCc1ccccc1 | inactive
COc1ccc(S(=O)(=O)Nc2cccc3c2O[C@H](CN(C)S(=O)(=O)c2ccccc2)[C@@H](C)CN([C@H](C)CO)C3=O)cc1 | inactive
NCc1ccc(Br)s1 | inactive
O=C(C[C@H]1C=C[C@@H](NS(=O)(=O)c2ccccc2)[C@H](CO)O1)NCc1ccncn1 | inactive
Nc1c2c(nc3ccccc13)CCCC2 | inactive
Cn1nccc1C(=O)NCCN | inactive
Cc1cccn2c(=O)c3cc(S(=O)(=O)c4ccc(Br)cc4)c(=N)n(CCCN4CCOCC4)c3nc12 | inactive
